Assay outcomes from PubChem.
NSD2 HMT inh: NSD2 (human) methyltransferase inhibition | O96028 | NSD2 peptide methylation, AlphaScreen, 120 min | inhibition, % at 12.5 µM | 0.54% of 310,000 active; in the data active = inhibition above about 50%
Target sequence (O96028 whole entry, looked up): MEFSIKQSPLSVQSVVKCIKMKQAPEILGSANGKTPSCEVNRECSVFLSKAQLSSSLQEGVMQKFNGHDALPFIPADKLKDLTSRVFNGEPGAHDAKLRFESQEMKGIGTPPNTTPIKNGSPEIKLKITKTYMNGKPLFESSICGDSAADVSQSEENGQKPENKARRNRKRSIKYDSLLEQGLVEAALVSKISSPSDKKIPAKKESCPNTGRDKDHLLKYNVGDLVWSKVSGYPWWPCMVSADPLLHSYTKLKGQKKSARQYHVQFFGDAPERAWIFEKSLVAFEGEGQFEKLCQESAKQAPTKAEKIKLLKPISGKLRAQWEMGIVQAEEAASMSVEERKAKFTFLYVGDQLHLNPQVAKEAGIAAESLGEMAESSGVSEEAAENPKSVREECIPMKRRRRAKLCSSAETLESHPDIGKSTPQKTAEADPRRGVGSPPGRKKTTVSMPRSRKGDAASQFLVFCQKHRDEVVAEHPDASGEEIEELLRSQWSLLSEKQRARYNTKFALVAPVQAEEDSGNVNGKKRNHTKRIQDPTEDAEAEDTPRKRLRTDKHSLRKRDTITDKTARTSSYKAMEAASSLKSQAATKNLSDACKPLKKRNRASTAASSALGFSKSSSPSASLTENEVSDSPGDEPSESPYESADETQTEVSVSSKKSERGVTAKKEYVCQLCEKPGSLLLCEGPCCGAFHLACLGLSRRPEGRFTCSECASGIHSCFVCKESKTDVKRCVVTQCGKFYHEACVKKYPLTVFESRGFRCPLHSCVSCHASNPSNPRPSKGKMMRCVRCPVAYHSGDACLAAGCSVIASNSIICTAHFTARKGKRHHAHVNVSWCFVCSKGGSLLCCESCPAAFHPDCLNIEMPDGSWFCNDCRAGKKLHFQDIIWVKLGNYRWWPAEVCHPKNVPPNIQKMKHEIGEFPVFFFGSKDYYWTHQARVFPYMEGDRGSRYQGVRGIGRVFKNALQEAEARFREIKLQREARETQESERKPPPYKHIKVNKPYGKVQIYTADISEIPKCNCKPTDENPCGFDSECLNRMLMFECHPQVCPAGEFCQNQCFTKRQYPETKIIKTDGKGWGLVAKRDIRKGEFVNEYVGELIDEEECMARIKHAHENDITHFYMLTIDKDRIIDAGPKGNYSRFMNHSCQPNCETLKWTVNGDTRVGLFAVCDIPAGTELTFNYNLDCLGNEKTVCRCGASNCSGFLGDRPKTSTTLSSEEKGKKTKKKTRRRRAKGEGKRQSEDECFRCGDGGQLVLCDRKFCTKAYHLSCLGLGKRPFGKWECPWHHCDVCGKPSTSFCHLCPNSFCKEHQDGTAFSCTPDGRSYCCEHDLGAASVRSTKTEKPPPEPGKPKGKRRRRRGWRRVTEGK
MLL AF4-AF9 inh: blocks AF4 peptide binding to human AF9 | P42568 | AlphaScreen, biotin-AF4 peptide binding to FLAG-AF9 | inhibition, % at 10 µM | 0.47% of 350,000 active | AID 651704;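 active = every replicate reaching a set inhibition limit, whatever the replicate mean, cut at about 25% in these data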;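 note: 0% = plate neutral control median and 100% = total signal loss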
miR-122 sensor: miR-122 inhibition in Huh7 cells | Huh7 miR-122 Renilla luciferase sensor, 48 h; neutral wells = 0, positive control = 100 | activation (reporter increase), % at 12.5 µM | 0.3% of 340,000 active | AID 602342;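 active = mean replicate activation score at least 90 and every replicate individually at or above 90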;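 note: higher luciferase means less miR-122 activity so hits act as miR-122 inhibitors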
CASP6 VEID inh: caspase-6 (human) enzyme inhibition | purified caspase-6, Z-VEID-R110 cleavage fluorescence | inhibition, % at 12.5 µM | 0.53% of 350,000 active | AID 686996;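 active = mean inhibition across replicates at least about 35%, with every replicate also reaching that limit, limit read from the data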;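 note: 0% = median of neutral control wells and 100% = no fluorescence left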
RAD52 inh: inhibitors of human RAD52 DNA annealing; P43351; recombinant RAD52 DNA annealing, FRET fluorescence; inhibition, % at 18.7 µM; 0.46% of 360,000 active; AID 651710;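 active = every replicate showing at least 50% inhibition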
An asterisk follows results filed as active; i = inactive; . = no result shown; ! = not active in a repeat; [ ] = remark or other dose. An excerpt weighted towards active compounds, which were near 1.5% of everything screened.

SMILES	NSD2 HMT inh	MLL AF4-AF9 inh	miR-122 sensor	CASP6 VEID inh	RAD52 inh
COc1cc(-c2nnc(COC(=O)c3cc(C)no3)o2)cc(OC)c1OC	-2	1	-6	2	-21
COc1ccccc1N1CCN(C2=Nc3cccc4cccc2c34)CC1	21	30*	-10	3	-14
CC(C)CC#Cc1cnc2c(c1)C(=O)N([C@H](C)CO)C[C@H](C)[C@H](CN(C)C(=O)CC1CC1)O2	.	-2	22[16.7 µM]	.	.
O=C(O)c1ccccc1NS(=O)(=O)c1ccc(N/N=C/c2cccc(O)c2O)c([N+](=O)[O-])c1	29	1	-3	60*	-17
CC(=O)N1CCc2c(sc(NC(=O)C3CCCCC3)c2C(N)=O)C1	.	-1	-10	75*	-68
CN1CCN(C(=O)C[C@@H]2CC[C@@H]3[C@H](COC[C@H](O)CN3Cc3ccc(Oc4ccccc4)cc3)O2)CC1	.	5	-3[16.7 µM]	1	32
O=C(O)CCCCN1C(=O)/C(=C\c2ccc(OCc3ccccc3)c(OCc3ccccc3)c2)SC1=S	6	4	.	72*	-83
CN(C)CCCNC(=O)C[C@@H]1CC[C@H](NS(=O)(=O)c2ccc(F)cc2)[C@H](CO)O1	.	-1	.	2	-1
Nc1ccc(S(=O)(=O)Nc2nc3ccccc3o2)cc1	6	2	-1	62*	-14
CC(=O)N(C)C[C@@H]1Oc2cc(C#CC(C)(C)O)ccc2S(=O)(=O)N([C@H](C)CO)C[C@@H]1C	.	-1	4[16.7 µM]	-1	0
CCCCn1c(N)c(N(CCOC)C(=O)COC(=O)c2cc(CCC)c(C)s2)c(=O)[nH]c1=O	-2	41*	-5	3	-6
CC(C)Sc1nc2c(cnn2-c2ccccc2)c(=O)[nH]1	.	36*	-5	-2	-9
COc1ccc(S(=O)(=O)N[C@H]2CC[C@H](CC(=O)N3CCc4ccccc4C3)O[C@@H]2CO)cc1	.	-2	.	-1	-8
CCC(=O)N[C@@H]1CC[C@@H](CCn2cc(-c3cccc(OC)c3)nn2)O[C@@H]1CO	.	0	.	3	1
COc1ccc2c3c(n(C)c2c1)[C@H](CO)N(C(=O)C1CC1)CC31CCN(C)CC1	.	-5	.	3	18
COc1cccc2c1C(=O)c1c(O)c3c(c(O)c1C2=O)C[C@@](O)(C(C)=O)C[C@@H]3O[C@H]1C[C@H](N)[C@H](O)[C@H](C)O1	.	31*	-20	-82	i
O=C(Nc1ccc(N2CCCCC2)cc1)c1ccc([N+](=O)[O-])o1	3	9	4	11	-17
CN(C)CC#Cc1ccc([C@H]2[C@@H](CO)N3CCCCN(CC4CC4)C[C@@H]23)cc1	.	18	12[16.7 µM]	0	61*
CN=C(Nc1cccnc1)c1cccc(C(F)(F)F)c1	6	0	1	65*	0
COc1ccc(C(=O)N2c3cc4c(cc3C(C)=CC2(C)C)OCO4)cc1	6	32*	1	.	.
CCOC(=O)C1=C(C)NC(C)=C(C(=O)OCC)C1C(=O)OCC(=O)NCc1ccccc1	-2	-2	-4	3	-9
CCN1CCc2nc(NC(=O)c3ccccc3)sc2C1	15	.	10	.	.
C[C@H]1CN([C@@H](C)CO)C(=O)c2cc(NC(=O)CCC(F)(F)F)ccc2O[C@@H]1CN(C)S(C)(=O)=O	.	1	-3[16.7 µM]	0	15
CN(C=[N+](C)C)c1cccc2c1C(=O)c1ccccc1C2=O	69*	.	.	.	.
N#CCCN1CCN(Cn2c3ccccc3c3ccccc32)CC1	-4	.	3	.	.
Fc1ccc(F)c(CN2[C@@H]3CNC[C@H]2C3c2ccc(-c3ccncc3)cc2)c1 (some centres not stated)	.	26*!	.	1	81*!
CC(C)(C)CC(C)(C)N=C1Nc2ccccc2NC12C[C@H]1CCC(=O)N3CC[C@@H](C2)[C@@H]13 (some centres not stated)	.	28*	-8	4	-4
C[C@@H]1CN([C@@H](C)CO)C(=O)Cc2cc(NC(=O)Nc3cccc4ccccc34)ccc2O[C@H]1CN(C)Cc1ccc2c(c1)OCO2	.	5	-7[16.7 µM]	2	54*
CN(C)CCCn1c(SCC(=O)Nc2nc(-c3cccc(Br)c3)cs2)nc2ccccc2c1=O	6	35*	-11	-11	2
NC(=O)c1sc2nc3c(c(-c4ccco4)c2c1N)CCCC3	5	-2	2	9	-9
